Results from PubChem BioAssay (NCATS).
Unmarked numbers belong to inactive results. Calls of active or inactive are those of the source. The rule behind the calls is not given here.
Potency is the fitted concentration of half-maximal effect.

What follows are compounds tested on HIV-1 nucleocapsid protein NCp7 (binding to TG oligonucleotide) (assay: HIV Nucleocapsid (AID 346;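 note: potency is for inhibitors that block NC binding and lower polarization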)). Conditions: HIV-1 NC / fluorescein-TGTGTGTG probe, fluorescence polarization.
Summary of the method: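 NCp7 100 nM + fluorescein TG4xF 10 nM; Hepes pH 7.5/250mM NaCl/1uM ZnCl2/0.004% PEG 20000; 1 hr RT; FP, 45 s exposure; oligo-only wells as negative control.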
With `CN(C)c1ccc(-c2nc(NCCc3cnc[nH]3)c3ccccc3n2)cc1` the Potency was greater than 20 µM. Work on `COc1ccc(-n2c(=O)c(-c3ccc(F)cc3)nc3cncnc32)cc1` yielded a Potency greater than 20 µM. With `CN1CCN(c2ncnc3ccc(-c4ccc5c(c4)OCO5)cc23)CC1` the Potency was greater than 20 µM. In the case of `COc1ccc(C(=O)N2CCC3(CCCN(c4ccc(-c5ccccc5)cc4)C3)CC2)cc1`, the Potency is reported as greater than 20 µM. `c1ccc(-c2ccc(N3CCCC4(CCNCC4)C3)cc2)cc1` was tested, and the Potency was greater than 20 µM. Compound `CN(C)C(=O)c1ccc(-c2cncnc2Nc2ccccc2)cc1` has a Potency greater than 20 µM. Work on `Cn1c(=O)cnc2cnc(Nc3ccccc3)nc21` yielded a Potency greater than 4 µM. For `O=C(c1csnn1)N1CCC2(CC1)CCN(C(c1ccccc1)c1ccccc1)CC2`, the Potency was greater than 20 µM. In the case of `O=c1c(-c2cccs2)nc2cnc(Nc3ccccc3)nc2n1C[C@H]1CCCO1`, the Potency is reported as 4.11 µM (active). With `COc1cccc(Cn2c(=O)c(C)nc3cnc(Oc4cccc(Cl)c4)nc32)c1` the Potency was greater than 20 µM. Work on `O=c1c(-c2ccc(F)cc2)nc2cnc(N3CCNCC3)nc2n1Cc1ccc(F)cc1` yielded a Potency greater than 20 µM. `c1cncc(CNc2ncncc2-c2ccc3c(c2)OCO3)c1` gave a Potency greater than 20 µM. `O=c1c(-c2cccs2)nc2cnc(Oc3ccccc3)nc2n1C1CC1` was tested, and the Potency was greater than 20 µM. For `O=C(c1cnccn1)N1CCC2(CC1)CCN(c1cccc(-c3ccccc3)c1)CC2`, the Potency was greater than 20 µM. `O=c1cnc2cnc(Nc3ccccc3)nc2n1Cc1cccs1` showed a Potency greater than 20 µM. `N#Cc1cccc(NC(=O)N2CCCC3(CCN(C(=O)c4cc(C(F)(F)F)cc(C(F)(F)F)c4)CC3)C2)c1` showed a Potency greater than 20 µM. In the case of `CCNc1ncc2nc(-c3cn(C)c4ccccc34)c(=O)n(-c3ccc(OC)cc3)c2n1`, the Potency is reported as 3.86 µM (active). Work on `Cc1nc2cnc(Nc3ccccc3)nc2n(CCC#N)c1=O` yielded a Potency greater than 20 µM. `COc1ccc(Oc2ncc3ncc(=O)n(C)c3n2)cc1` showed a Potency greater than 20 µM. Work on `COc1ccc(C(=O)N2CCC[C@@]3(CCN(CC(C)C)C3)C2)cc1` yielded a Potency greater than 20 µM. With `Cc1nc2cnc(N3CCN(C)CC3)nc2n(CCc2ccccc2)c1=O` the Potency was greater than 20 µM. `COc1ccc(Oc2ncc3nc(-c4cn(C)c5ccccc45)c(=O)n(C)c3n2)cc1` gave a Potency greater than 20 µM. Work on `O=C(c1ccco1)N1CCC2(CC1)CN(c1ncccn1)C2` yielded a Potency greater than 20 µM. Work on `COCCn1c(=O)c(-c2cccc(C#N)c2)nc2cnc(N3CCOCC3)nc21` yielded a Potency greater than 20 µM. Work on `N#CCCn1c(=O)cnc2cnc(Oc3ccccc3)nc21` yielded a Potency greater than 20 µM. Work on `CCNc1ncc2nc(-c3cccs3)c(=O)n(C[C@H]3CCCO3)c2n1` yielded a Potency greater than 20 µM. Compound `CC(=O)N1CCC[C@@]2(CCN(Cc3nccs3)C2)C1` has a Potency greater than 20 µM. With `COCCn1c(=O)c(-c2cccs2)nc2cnc(Oc3cccc(Cl)c3)nc21` the Potency was greater than 20 µM. With `Cc1cccc(CNc2ccnc(-c3cccc(C#N)c3)n2)c1` the Potency was greater than 20 µM. Work on `Cn1cccc1C(=O)N1CCC2(CCCN(c3ccncc3)C2)CC1` yielded a Potency greater than 20 µM. In the case of `CN(C)c1ccc(-c2ccc3ncnc(N(C)C)c3c2)cc1`, the Potency is reported as greater than 20 µM. `Cc1nc2cnc(N3CCN(C)CC3)nc2n(C2CC2)c1=O` showed a Potency greater than 20 µM. `c1ccc(CNc2cc(-c3cccnc3)ncn2)cc1` gave a Potency greater than 20 µM. `COCCn1c(=O)c(-c2cc(F)cc(F)c2)nc2cnc(N(C)C)nc21` gave a Potency greater than 20 µM. With `c1cn(-c2ccnc(-c3ccc4c(c3)OCO4)n2)cn1` the Potency was greater than 20 µM. In the case of `COc1ccc2[nH]cc(CCNc3cc(-c4c(C)noc4C)ncn3)c2c1`, the Potency is reported as greater than 20 µM. `COc1ccccc1-c1cncnc1NCc1cccnc1` gave a Potency greater than 20 µM. With `COc1ccc(-c2nc3cnc(Oc4cccc(Cl)c4)nc3n(C[C@H]3CCCO3)c2=O)cc1` the Potency was greater than 20 µM. `Cn1cc(-c2nc3cnc(Oc4ccccc4)nc3n(C3CC3)c2=O)c2ccccc21` gave a Potency greater than 20 µM. In the case of `O=C(Nc1cccc(F)c1)N1CC2(CCN(S(=O)(=O)c3ccccc3)CC2)C1`, the Potency is reported as greater than 20 µM.
